The subject of one assay is STK16. The following applies: concentration: 1 μM, replicates: in singlicate; n = 1.
The test system of another assay is STK33. The settings on record: concentration: 1 μM, replicates: in singlicate; n = 1.
The next assay has as its system STK35. The settings on record: concentration: 1 μM, replicates: in singlicate; n = 1.
Another assay has as its system STK36. The settings on record: concentration: 1 μM, replicates: in singlicate; n = 1.
The next assay has as its system STK39. The settings on record: concentration: 1 μM, replicates: in singlicate; n = 1.
In another assay the test system is SYK. The following applies: concentration: 1 μM, replicates: in singlicate; n = 1.
The subject of the next assay is SgK110. The settings on record: concentration: 1 μM, replicates: in singlicate; n = 1.
Another assay has as its system T1, TAK1.
T1 construct: gene MAP3K7
The following applies: concentration: 1 μM, replicates: in singlicate; n = 1.

A further assay deals with TAOK1. The following applies: concentration: 1 μM, replicates: in singlicate; n = 1.
Another assay has as its system TAOK2. The settings on record: concentration: 1 μM, replicates: in singlicate; n = 1.
For a further assay, the system named is TAOK3. The settings on record: concentration: 1 μM, replicates: in singlicate; n = 1.
For a further assay, the system named is TBK1. The settings on record: concentration: 1 μM, replicates: in singlicate; n = 1.
A further assay has as its system TEC. The settings on record: concentration: 1 μM, replicates: in singlicate; n = 1.
The next assay has as its system TESK1. The settings on record: concentration: 1 μM, replicates: in singlicate; n = 1.
The subject of a further assay is TGFBR1. The following applies: n = 1.
In another assay the test system is TGFBR2. The following applies: concentration: 1 μM, replicates: in singlicate; n = 1.
Another assay concerns TIE1. The settings on record: concentration: 1 μM, replicates: in singlicate; n = 1.
In another assay the test system is T2, TIE2.
T2 construct: gene TEK
The following applies: concentration: 1 μM, replicates: in singlicate; n = 1.

A further assay has as its system TLK1. The settings on record: concentration: 1 μM, replicates: in singlicate; n = 1.
The subject of a further assay is TLK2. The settings on record: concentration: 1 μM, replicates: in singlicate; n = 1.
Where [1] appears, read: concentration: 1 μM, replicates: in singlicate.

The text below walks through data of PMC5540273 (PLoS ONE, 2017).

SMILES strings stand for the structures. Where two headings read alike, the source gives them in different places.
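Note: KINOMEscan kinase panel screen.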

Turning to `COC(=O)c1c(-c2ccccc2)c2cc(C(=O)O)ccc2c(=O)n1Cc1ccccc1`, the “%Inh” value came to 22% in the assay with STK16; 0% in the assay with STK33; 0% in the assay on STK35; 5% in the assay on STK36; 0% with STK39; 0% with SYK. For the same compound, the “%Inh” value with SgK110 is 14%; in the assay with TAK1, 0%; in the assay on TAOK1 it was 14%; in the assay with TAOK2, 20%; in the assay with TAOK3 it was 0%; with TBK1, 6%. In addition, the “%Inh” value in the assay with TEC worked out at 0%; in the assay with TESK1, 0%; in the assay with TGFBR1 (setting [1]), 21%; in the assay on TGFBR2, 8%; in the assay with TIE1 it was 0%; in the assay with TIE2, 18%. Also, the “%Inh” value is 10% with TLK1 and 0% in the assay on TLK2.

Regarding `Cc1cccc(-c2nc(-c3ccc(S(C)(=O)=O)cc3)sc2-c2ccnc(NCCc3ccccc3)c2)c1`, the “%Inh” value is 13% with STK16; 0% with STK33; 9% in the assay on STK35; 11% with STK36; 1% in the assay on STK39; 0% in the assay on SYK. The “%Inh” value came out at 9% in the assay on SgK110; 0% with TAK1; 0% in the assay on TAOK1; 12% with TAOK2; 0% in the assay on TAOK3; 24% with TBK1. Besides, the “%Inh” value amounted to 0% in the assay with TEC; 11% with TESK1; 26% with TGFBR1 (setting [1]); 0% in the assay on TGFBR2; 14% with TIE1; 19% in the assay on TIE2. The “%Inh” value in the assay with TLK1 was determined as 6%; in the assay with TLK2, 4%.

Turning to `Cn1ccc2ncnc(Oc3cccc(C(=O)Nc4ccccc4)c3)c21`, the “%Inh” value in the assay with STK16 is 0%; in the assay with STK33, 7%; in the assay on STK35 it was 0%; in the assay on STK36, 0%; in the assay with STK39, 0%; in the assay with SYK, 2%. Moreover, the “%Inh” value with SgK110 stood at 0%; in the assay on TAK1, 13%; in the assay on TAOK1, 0%; in the assay on TAOK2, 0%; with TAOK3, 0%; in the assay with TBK1 it was 0%. In addition, the “%Inh” value with TEC is recorded as 11%; in the assay with TESK1 it was 0%; in the assay with TGFBR1 (setting [1]), 8%; in the assay with TGFBR2, 0%; in the assay on TIE1 it was 0%; in the assay on TIE2 it was 0%. Further, the “%Inh” value in the assay on TLK1 is recorded as 5%; with TLK2, 7%.

In the case of `COc1ccc(Nc2nccc(NCCNC(=O)Nc3ccccc3F)n2)cc1` [GSK1379901], the “%Inh” value is 18% with STK16; 0% in the assay on STK33; 0% in the assay with STK35; 0% in the assay on STK36; 10% with STK39; 32% in the assay with SYK. The “%Inh” value in the assay with SgK110 is on record as 0%; in the assay on TAK1 it was 0%; with TAOK1 it was 0%; in the assay with TAOK2, 0%; in the assay on TAOK3, 0%; in the assay with TBK1 it was 21%. For the same compound, the “%Inh” value in the assay on TEC was determined as 12%; with TESK1 it was 44%; in the assay with TGFBR1 (setting [1]), 3%; in the assay on TGFBR2, 0%; in the assay on TIE1, 0%; with TIE2, 0%. Also, the “%Inh” value in the assay on TLK1 and in the assay on TLK2 was 0% each time.

Regarding `O=C(O)COc1ncnc2cc(-c3ccc4[nH]ncc4c3)sc12`, the “%Inh” value in the assay with STK16 stood at 12%; with STK33 it was 0%; with STK35, 0%; in the assay with STK36 it was 0%; in the assay with STK39, 0%; in the assay with SYK, 0%. The “%Inh” value with SgK110 is listed as 0%; in the assay on TAK1 it was 28%; with TAOK1 it was 0%; in the assay with TAOK2 it was 0%; with TAOK3 it was 0%; in the assay on TBK1 it was 11%. Moreover, the “%Inh” value in the assay with TEC is given as 0%; with TESK1, 13%; in the assay on TGFBR1 (setting [1]), 10%; in the assay on TGFBR2 it was 18%; with TIE1 it was 24%; in the assay with TIE2 it was 21%. In addition, the “%Inh” value was determined as 22% with TLK1 and 0% in the assay on TLK2.

Regarding `Cl.c1ccc(-c2n[nH]cc2-c2ccnc(-c3ccc(CN4CCOCC4)cc3)c2)nc1` [GW776245], the “%Inh” value was determined as 17% in the assay with STK16; 0% in the assay on STK33; 0% with STK35; 9% with STK36; 0% in the assay on STK39; 16% with SYK. For the same compound, the “%Inh” value in the assay on SgK110 came out at 0%; with TAK1 it was 0%; in the assay on TAOK1, 0%; in the assay on TAOK2, 5%; in the assay with TAOK3, 0%; in the assay on TBK1 it was 61%. In addition, the “%Inh” value is on record as 17% in the assay with TEC; 6% in the assay on TESK1; 94.5% in the assay on TGFBR1 (1 µM); 87% in the assay with TGFBR2; 0% in the assay on TIE1; 24% with TIE2. Also, the “%Inh” value in the assay with TLK1 and in the assay on TLK2 was 0% throughout.

In the case of `O=C(Nc1n[nH]c2cc(-c3cccc(F)c3F)ccc12)C1CC1` [SB-733894], the “%Inh” value was 12% in the assay with STK16; 0% with STK33; 0% in the assay with STK35; 9% in the assay on STK36; 0% with STK39; 0% in the assay on SYK. Also, the “%Inh” value with SgK110 is 17%; with TAK1, 48%; in the assay with TAOK1, 23%; in the assay with TAOK2, 0%; in the assay with TAOK3 it was 16%; in the assay with TBK1 it was 18%. The “%Inh” value in the assay with TEC was 4%; in the assay on TESK1 it was 8%; in the assay on TGFBR1 (setting [1]) it was 1%; with TGFBR2 it was 14%; in the assay on TIE1, 0%; in the assay on TIE2, 17%. Moreover, the “%Inh” value was 0% in the assay with TLK1 and 5% in the assay on TLK2.

For the compound `Cc1cccc(-c2nc(Nc3ccncc3)c3ccccc3n2)n1` [GW855857], the “%Inh” value came out at 7% in the assay with STK16; 2% with STK33; 0% in the assay on STK35; 5% with STK36; 0% in the assay with STK39; 14% in the assay with SYK. In addition, the “%Inh” value in the assay with SgK110 is 0%; with TAK1, 0%; in the assay with TAOK1 it was 0%; in the assay on TAOK2, 17%; with TAOK3, 0%; with TBK1, 41%. Also, the “%Inh” value turned out to be 10% in the assay with TEC; 14% with TESK1; 95.7% in the assay on TGFBR2; 20% with TIE1; 27% with TIE2; 0% in the assay with TLK1. Moreover, the “%Inh” value in the assay with TLK2 is 0%.

On to `CC(=O)Nc1nc2cnc(Nc3cc(NC(=O)c4cccc(CCC#N)c4)ccc3C)nc2s1`, for which the “%Inh” value in the assay on STK16 came out at 17%; in the assay on STK33 it was 0%; with STK35, 0%; in the assay with STK36 it was 16%; with STK39 it was 0%; in the assay with SYK, 15%. In addition, the “%Inh” value in the assay with SgK110 was 13%; in the assay with TAK1, 42%; in the assay with TAOK1 it was 0%; with TAOK2, 0%; with TAOK3, 0%; in the assay with TBK1, 24%. Moreover, the “%Inh” value in the assay with TEC is listed as 10%; with TESK1, 0%; in the assay with TGFBR1 (setting [1]) it was 0%; with TGFBR2, 0%; in the assay with TIE1, 0%; in the assay with TIE2, 0%. In addition, the “%Inh” value in the assay on TLK1 worked out at 0%; in the assay with TLK2, 7%.

As to `COc1ccc2nc(-c3cccc(C)n3)nc(Nc3ccncc3)c2c1` [GSK204919], the “%Inh” value in the assay on STK16 is given as 1%; with STK33, 0%; in the assay with STK35 it was 5%; in the assay on STK36, 0%; in the assay with STK39, 7%; in the assay on SYK, 10%. Further, the “%Inh” value in the assay with SgK110 is on record as 2%; with TAK1, 0%; in the assay on TAOK1, 0%; in the assay with TAOK2, 0%; in the assay with TAOK3, 0%; with TBK1 it was 3%. The “%Inh” value in the assay on TEC is on record as 8%; in the assay with TESK1 it was 26%; in the assay on TGFBR2, 10%; in the assay with TIE1, 9%; in the assay on TIE2, 0%; with TLK1, 0%. Further, the “%Inh” value in the assay on TLK2 is on record as 0%.

For `COc1cc2ncn(-c3cc(OCC4CCCO4)c(C(N)=O)s3)c2cc1OC` (centres unmarked) [GSK204607], the “%Inh” value in the assay with STK16 was 5%; in the assay on STK33 it was 0%; in the assay on STK35 it was 90%; with STK36, 0%; in the assay on STK39, 0%; in the assay with SYK, 12%. Also, the “%Inh” value is listed as 0% in the assay on SgK110; 18% in the assay on TAK1; 0% in the assay with TAOK1; 0% in the assay on TAOK2; 0% with TAOK3; 23% in the assay on TBK1. Also, the “%Inh” value with TEC is listed as 0%; in the assay with TESK1 it was 0%; in the assay on TGFBR1 (setting [1]), 4%; in the assay on TGFBR2, 0%; in the assay on TIE1, 0%; with TIE2 it was 0%. For the same compound, the “%Inh” value in the assay with TLK1 was found to be 0%; in the assay with TLK2, 11%.
